From PubChem BioAssay (Tox21)
A number with no mark means an inactive call. Results filed as inconclusive are left out. Where a call stands in place of a potency, no number is given. Activity calls are given as the source filed them. Unless noted, calls follow the shape of the dose curve; as a rule, active = well fitted curve in the direction sought with a large enough effect in the repeat runs; inconclusive = weak or mixed curves; inactive = no such curve, though single readings can be large; an effect the other way counts as inactive or inconclusive.

Tests used:
[1] = qHTS assay to identify small molecule antagonists of the estrogen related receptor (ERR) signaling pathway from Tox21 library - cell viability counter screen (AID 1224834); settings: ERR reporter cells viability, CellTiter-Fluor, 17.5 h; series mostly up to 92.4 µM; also: nearly all actives have a fitted effect of over 30% in size
How it was run: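 Cytotoxicity of test substances is gauged in the same ERR cells used for the antagonist screen, after 17.5 h of compound treatment at 37 C, by CellTiter-Fluor fluorescence measured after 30 min.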

[2] = biological target: Luciferin 4-monooxygenase (Photinus pyralis) (UniProt P08659); assay: qHTS assay to identify small molecule inhibitors of firefly luciferase (AID 1224835); also: nearly all actives have a fitted effect of over 25% in size; settings: purified P. pyralis luciferase, luminescence inhibition; series mostly up to 115 µM
Sequence of Luciferin 4-monooxygenase (Photinus pyralis) (P08659 whole entry, looked up): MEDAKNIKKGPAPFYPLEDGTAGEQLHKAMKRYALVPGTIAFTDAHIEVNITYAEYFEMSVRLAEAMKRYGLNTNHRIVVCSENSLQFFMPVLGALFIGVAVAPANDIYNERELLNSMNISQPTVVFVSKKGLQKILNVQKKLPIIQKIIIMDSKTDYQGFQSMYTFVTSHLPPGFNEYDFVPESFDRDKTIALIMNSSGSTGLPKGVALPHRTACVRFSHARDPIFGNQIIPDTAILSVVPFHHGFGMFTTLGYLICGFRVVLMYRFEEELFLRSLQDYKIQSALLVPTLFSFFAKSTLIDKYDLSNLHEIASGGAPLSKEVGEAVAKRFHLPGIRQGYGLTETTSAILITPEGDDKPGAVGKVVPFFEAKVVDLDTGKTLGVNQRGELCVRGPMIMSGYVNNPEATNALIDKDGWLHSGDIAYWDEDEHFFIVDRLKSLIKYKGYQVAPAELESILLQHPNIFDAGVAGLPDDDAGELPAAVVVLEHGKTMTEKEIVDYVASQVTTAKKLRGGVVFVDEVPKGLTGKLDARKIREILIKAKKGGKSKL
How it was run: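 Inhibition of purified Photinus luciferase is measured by luminescence. Substrate levels (D-luciferin, ATP) sit at their KM values. Each compound is tested in a concentration series.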

[3] = qHTS assay to identify small molecule agonists of the constitutive androstane receptor (CAR) signaling pathway - cell viability counter screen (AID 1224836); settings: HepG2-CYP2B6-hCAR viability, CellTiter-Fluor, 23 h, PK11195 added to every well; series mostly up to 92.4 µM; also: nearly all actives have a fitted effect of over 45% in size
How it was run: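 Counter screen multiplexed with the CAR reporter readout: HepG2 cells co-transfected with hCAR and the CYP2B6-2.2kb construct receive a 15-concentration compound series and 0.75 uM PK11195 (final), then CellTiter-Fluor fluorescence is read after 23 h.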

[4] = qHTS assay to identify small molecule antagonists of the constitutive androstane receptor (CAR) signaling pathway - cell viability counter screen (AID 1224837); settings: HepG2-CYP2B6-hCAR viability, CellTiter-Fluor, 23 h, co-treated with 50 nM CITCO; series mostly up to 92.4 µM; also: nearly all actives have a fitted effect of over 45% in size
How it was run: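 Multiplexed cytotoxicity read-out for the CAR antagonist screen: double-stable HepG2-CYP2B6-hCAR cells co-treated with 50 nM CITCO (final) and compound over 15 concentrations, incubated 23 hr, then assessed by CellTiter-Fluor fluorescence.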

[5] = biological target: Nuclear receptor subfamily 1 group I member 3 (Homo sapiens) (UniProt Q14994); assay: qHTS assay to identify small molecule agonists of the constitutive androstane receptor (CAR) signaling pathway (AID 1224839); settings: HepG2 hCAR CYP2B6-luciferase, agonist mode, 24 h; series mostly up to 92.4 µM; also: nearly all actives have a fitted effect of over 15% in size
Sequence of Nuclear receptor subfamily 1 group I member 3 (Homo sapiens) (Q14994 whole entry, looked up): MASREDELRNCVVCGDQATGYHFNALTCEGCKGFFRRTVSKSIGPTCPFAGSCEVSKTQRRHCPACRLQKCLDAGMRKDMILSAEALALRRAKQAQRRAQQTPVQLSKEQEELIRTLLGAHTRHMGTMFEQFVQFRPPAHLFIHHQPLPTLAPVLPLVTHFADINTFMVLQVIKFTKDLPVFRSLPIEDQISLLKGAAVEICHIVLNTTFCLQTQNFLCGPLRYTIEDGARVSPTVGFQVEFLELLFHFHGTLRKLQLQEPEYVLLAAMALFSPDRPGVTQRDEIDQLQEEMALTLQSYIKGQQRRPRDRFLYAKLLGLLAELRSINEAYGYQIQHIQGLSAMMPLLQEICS
How it was run: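 A 15-concentration quantitative screen uses HepG2 cells co-transfected stably with human CAR and CYP2B6-2.2kb reporter. Treatment lasts 24 h with 0.75 uM PK11195 final present; ONE-Glo luminescence is the signal.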

[6] = qHTS assay to identify small molecule antagonists of the estrogen related receptor signaling pathway with the pleiotropic PPARgamma coactivator (PGC) from Tox21 10K library - cell viability counter screen (AID 1224840; active = well fitted cell-killing curve with a large enough effect in the repeat runs, not every such curve was filed as active; also: nearly all actives have a fitted effect of over 40% in size); settings: PGC/ERR reporter cells viability, CellTiter-Fluor, 17.5 h; series mostly up to 92.4 µM
How it was run: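 Step one, plate 2,000 PGC/ERR cells per well; step two, incubate 6 h at 37 C/5% CO2; step three, pin-transfer compounds; step four, incubate 17.5 h; step five, add CellTiter-Fluor and read fluorescence after 30 min.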

[7] = qHTS assay to identify small molecule antagonists of the estrogen related receptor signaling pathway with the pleiotropic PPARgamma coactivator (PGC) from Tox21 10K library (AID 1224841; call rule not given here; also: actives are mostly falling curves and most rising ones were filed inactive; nearly all actives have a fitted effect of over 50% in size); settings: PGC/ERR reporter cell line, ONE-Glo luciferase, 18 h; series mostly up to 92.4 µM
How it was run: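 Antagonism in this quantitative HTS is taken from loss of luciferase signal in PGC/ERR cells. Cells (2,000/well) are treated with compounds in DMSO after a 6 h settling period and read by One-Glo luminescence after 18 h.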

[8] = qHTS assay to identify small molecule agonists of the estrogen related receptor signaling pathway with the pleiotropic PPARgamma coactivator (PGC) from Tox21 10K library (AID 1224842); settings: PGC/ERR reporter cell line, luciferase ONE-Glo, 18 h; series mostly up to 92.4 µM; also: nearly all actives have a fitted effect of over 15% in size
How it was run: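 Luminescence from One-Glo (30 min, room temperature) measured after PGC/ERR cells had 18 h at 37 C with pinned compound (23 nL in DMSO). Cells had been seeded at 2,000 per well and pre-incubated 6 h.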

[9] = biological target: Thyrotropin receptor (Homo sapiens) (UniProt P16473); assay: qHTS assay to identify small molecule agonists of the thyroid stimulating hormone receptor (TSHR) signaling pathway (AID 1224843; calls by dose curve; also: nearly all actives have a fitted effect of over 45% in size); settings: TSHR-HEK293 cells, cAMP HTRF, agonist mode, 30 min; series mostly up to 92.4 µM
Sequence of Thyrotropin receptor (Homo sapiens) (P16473 whole entry, looked up): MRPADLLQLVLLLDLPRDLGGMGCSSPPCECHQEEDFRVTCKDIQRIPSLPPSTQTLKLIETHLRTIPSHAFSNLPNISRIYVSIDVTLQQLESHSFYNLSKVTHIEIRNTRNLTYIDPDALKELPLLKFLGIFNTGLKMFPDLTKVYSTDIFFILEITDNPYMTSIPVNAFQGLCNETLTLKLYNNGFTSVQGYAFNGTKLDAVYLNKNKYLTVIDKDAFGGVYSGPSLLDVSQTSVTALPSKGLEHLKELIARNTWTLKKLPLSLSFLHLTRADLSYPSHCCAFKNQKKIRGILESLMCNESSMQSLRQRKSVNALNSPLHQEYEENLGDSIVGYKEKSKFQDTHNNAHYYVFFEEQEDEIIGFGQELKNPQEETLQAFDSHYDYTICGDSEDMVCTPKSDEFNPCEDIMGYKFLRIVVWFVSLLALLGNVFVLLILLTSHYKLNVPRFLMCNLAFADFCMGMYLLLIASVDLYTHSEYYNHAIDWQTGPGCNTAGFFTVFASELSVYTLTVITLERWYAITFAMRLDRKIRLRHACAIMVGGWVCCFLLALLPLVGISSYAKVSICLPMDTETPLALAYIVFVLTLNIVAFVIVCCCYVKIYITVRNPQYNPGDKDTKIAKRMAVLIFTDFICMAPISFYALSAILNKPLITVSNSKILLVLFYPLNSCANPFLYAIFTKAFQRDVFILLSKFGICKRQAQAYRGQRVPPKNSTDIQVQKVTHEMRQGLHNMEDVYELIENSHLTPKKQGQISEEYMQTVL
How it was run: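 HEK293 cells stably bearing the thyrotropin receptor were plated at 800 cells/well and challenged with compound (30 min, RT). Accumulated cAMP was quantified via cAMP-d2 competing for cryptate-tagged antibody.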

[10] = qHTS assay to identify small molecule agonists of the hypoxia (HIF-1) signaling pathway - cell viability counter screen (AID 1224844; calls by dose curve; also: nearly all actives have a fitted effect of over 50% in size; also: potency is read from the fitted curve at half-maximal effect); settings: HRE-bla ME-180 viability, CellTiter-Glo luminescence, 17 h; series mostly up to 76.8 µM
How it was run: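 Tox21 10K compounds were added to HRE-bla ME-180 cells (0.5% dialyzed FBS) and incubated 17 hrs at 37C; ATP-based CellTiter-Glo luminescence then reported cell viability in the same wells.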

[11] = qHTS assay to identify small molecule agonists of H2AX (AID 1224845; active = well fitted activation curve with a large enough effect in the signal ratio in the repeat runs, not every such curve was filed as active; the % refers to the signal ratio); settings: CHO-K1 phospho-H2AX Ser139 HTRF, 3 h; series mostly up to 154 µM
How it was run: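 Phospho-H2AX Ser139 measured by HTRF (ex 320 nm; em 665 and 620 nm) after 24 hr antibody incubation. Compounds, 15 concentrations, 0.76% DMSO, were applied to CHO-K1 cells for 3hr at 37C before lysis.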

[12] = qHTS assay to identify small molecule agonists of the hypoxia (HIF-1) signaling pathway (AID 1224846; active = well fitted activation curve with a large enough effect in the signal ratio in the repeat runs, not every such curve was filed as active; the % refers to the signal ratio); settings: HRE-bla ME-180 cells, beta-lactamase ratio, 17 h; series mostly up to 76.8 µM
How it was run: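 Steps: seed ME-180 HRE-bla cells (2,000/well, 0.5% dialyzed FBS); incubate 5 hrs at 37C; pin-transfer compounds or DMSO; incubate 17 hrs; add LiveBLAzer B/G substrate CCF4-AM; measure reporter activation by FRET.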

[13] = qHTS assay to identify small molecule agonists of H2AX - cell viability counter screen (AID 1224847; calls by dose curve; also: top concentration of the series differs between compounds; nearly all actives have a fitted effect of over 30% in size); settings: CHO-K1 viability, CellTiter-Glo luminescence, 3 h; series mostly up to 154 µM
How it was run: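 We seed wild-type CHO-K1 cells overnight, treat them for 3 hr at 37C with compounds in 15-concentration series, and quantify remaining viability by CellTiter-Glo luminescence.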

[14] = qHTS assay to identify small molecule agonists of the estrogen related receptor (ERR) signaling pathway from Tox21 library (AID 1224849; calls by dose curve; also: nearly all actives have a fitted effect of over 15% in size); settings: ERR reporter cell line, ONE-Glo luciferase, 18 h; at 92.4 µM (top of the series) unless noted
How it was run: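 Agonist signal is luciferase luminescence from an ERR reporter cell line treated 18 h at 37 C with DMSO-dissolved compounds, read 30 min after ONE-Glo addition at room temperature.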

[15] = qHTS RealTime-Glo MT Cell Viability Assay in HepG2 cells - 24 hour (AID 1224867); settings: RealTime-Glo luminescence; series mostly up to 76.8 µM; also: nearly all actives have a fitted effect of over 50% in size
How it was run: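 Luminescence read-out: viable HepG2 cells reduce a prosubstrate to a NanoLuc substrate, giving a signal proportional to live cell number. Reads taken at 0, 8, 16, 24, 32 and 40 h of compound exposure at 37 C.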

[16] = qHTS RealTime-Glo MT Cell Viability Assay in HEK293 cells - 32 hour (AID 1224868); settings: RealTime-Glo luminescence; series mostly up to 76.8 µM; also: top concentration of the series differs between compounds; nearly all actives have a fitted effect of over 50% in size
How it was run: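 Nonlytic real-time viability readout: viable cells convert prosubstrate to NanoLuc substrate, giving luminescence proportional to live cell number. HEK293, 600 cells/well, compound added after 5 h, continuous culture at 37 C.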

[17] = qHTS RealTime-Glo MT Cell Viability Assay in HepG2 cells - 40 hour (AID 1224870); settings: RealTime-Glo luminescence; series mostly up to 76.8 µM; also: nearly all actives have a fitted effect of over 50% in size
How it was run: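 Real-time viability: cells seeded at 600 per well together with NanoLuc and cell-permeant prosubstrate, compounds added after 5 h incubation. Luminescence tracked at 0, 8, 16, 24, 32 and 40 h of exposure.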

[18] = biological target: Nuclear receptor subfamily 1 group I member 3 (Homo sapiens) (UniProt Q14994); assay: qHTS assay to identify small molecule antagonists of the constitutive androstane receptor (CAR) signaling pathway (AID 1224838); settings: HepG2-CYP2B6-hCAR luciferase, CITCO-stimulated, 24 h; series mostly up to 92.4 µM; also: nearly all actives have a fitted effect of over 40% in size
How it was run: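 Compounds were titrated across 15 concentrations onto HepG2 cells double-stably expressing hCAR and a CYP2B6-2.2kb reporter, together with 50 nM CITCO (final). After 24 h at 37 C, luciferase activity was measured by luminescence.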

[19] = A CellTox Green Cytotoxicity Assay to monitor cytotoxicity in HEK293 cells - 0 hour (AID 1224869); settings: CellTox Green fluorescence; series mostly up to 76.8 µM; also: nearly all actives have a fitted effect of over 50% in size
How it was run: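 Cytotoxicity was tracked continuously in HEK293 cells by a DNA-binding dye excluded from viable cells. Compounds were transferred in DMSO 5 h after seeding; fluorescence was recorded at intervals up to 40 h.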

SMILES | Potency [1] | Potency [2] | Potency [3] | Potency [4] | Potency [5] | Potency [6] | Potency [7] | Potency [8] | Potency [9] | Potency [10] | Potency [11] | outcome [12] | Potency [13] | activity change, positive = activation [14] | Potency [15] | Potency [16] | Potency [17] | Potency [18] | Potency [19]
CC1CC(O)CC(C)(C)C1 (stereo not drawn) | inactive | inactive | inactive | inactive | inactive | inactive | inactive | inactive | inactive | inactive | inactive | inactive | inactive | -6.05% | inactive | inactive | inactive |  | 
OCCSc1ccccc1 | inactive | inactive | inactive | inactive | inactive |  |  |  | inactive | 21.9 µM (active) | inactive |  | inactive |  | inactive | inactive | inactive | inactive | inactive
C[Si](NC1CCCCC1)(NC1CCCCC1)NC1CCCCC1 | inactive | inactive | inactive | inactive |  | inactive |  |  | inactive | 19.5 µM (active) | inactive |  | inactive |  | inactive | inactive | inactive |  | 
